Measurements: PubChem BioAssay (NCI)
About 83,000 compounds went through this panel and 20% of them were active in at least one assay; those are over-represented in the sample as a whole.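 96-well plates, one dose, 48 hours. Percent growth reported; active if below 10.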 The source made the active and inactive calls.

Columns and labels:
Assay in all cases: NCI-60 one-dose screen, 48 h (100 = growth as untreated, 0 = no growth, -100 = all killed)
Conditions in all cases: 10 µM unless noted
SR leukemia = system: SR leukemia
RPMI-8226 leukemia = system: RPMI-8226 leukemia
OVCAR-8 ovarian = system: OVCAR-8 ovarian
OVCAR-5 ovarian = system: OVCAR-5 ovarian
OVCAR-4 ovarian = system: OVCAR-4 ovarian
SK-OV-3 ovarian = system: SK-OV-3 ovarian
IGROV1 ovarian = system: IGROV1 ovarian
OVCAR-3 ovarian = system: OVCAR-3 ovarian
HS 578T breast = system: HS 578T breast
NCI/ADR-RES ovarian = system: NCI/ADR-RES ovarian

Measured: growth

CC1=Nc2cnc(Nc3ccc(OCCN4CCCCC4)cc3)nc2Nc2ccccc21
inactive: SR leukemia 33.7% | RPMI-8226 leukemia 62.7% | OVCAR-8 ovarian 72.9% | OVCAR-5 ovarian 70.7% | OVCAR-4 ovarian 53% | SK-OV-3 ovarian 34.8% | IGROV1 ovarian 14.7% | OVCAR-3 ovarian 68.9% | HS 578T breast 33.6% | NCI/ADR-RES ovarian 69.8%

COc1ccc(C(=O)C2C(c3ccc(OC)cc3)CN(C)C23C(=O)Nc2ccccc23)cc1 (stereo not given)
inactive: SR leukemia 98% | RPMI-8226 leukemia 88.6% | OVCAR-8 ovarian 95.5% | OVCAR-5 ovarian 88.6% | OVCAR-4 ovarian 83.6% | SK-OV-3 ovarian 91.4% | IGROV1 ovarian 80.8% | OVCAR-3 ovarian 97.8% | HS 578T breast 93.2% | NCI/ADR-RES ovarian 76.7%

Cc1ccccc1/C=C1\CN(C(=O)OC(C)(C)C)C/C(=C\c2ccccc2C)C1=O
active: SR leukemia 8.93% | RPMI-8226 leukemia -23.7% | OVCAR-4 ovarian -2.97% | OVCAR-3 ovarian -30.9%
inactive: OVCAR-8 ovarian 17.1% | OVCAR-5 ovarian 51.1% | SK-OV-3 ovarian 74.9% | IGROV1 ovarian 26% | HS 578T breast 31.2% | NCI/ADR-RES ovarian 15.7%

Cc1ccc2c3c(c(=O)[nH]c2c1)C1(C(C#N)=C(N)O3)c2cc(Br)ccc2-c2ccc(Br)cc21
inactive: SR leukemia 22.2% | RPMI-8226 leukemia 14.8% | OVCAR-5 ovarian 18.3% | SK-OV-3 ovarian 47.7% | NCI/ADR-RES ovarian 54.1%
active: OVCAR-8 ovarian 0.183% | OVCAR-4 ovarian -50% | IGROV1 ovarian -13.2% | OVCAR-3 ovarian -40.1% | HS 578T breast -5.5%

Clc1ccc(CNc2c3ccccc3nc3ccccc23)cc1
active: SR leukemia 2.32% | RPMI-8226 leukemia 8.02%
inactive: OVCAR-8 ovarian 31.9% | OVCAR-5 ovarian 50.5% | OVCAR-4 ovarian 33.1% | SK-OV-3 ovarian 60% | IGROV1 ovarian 31.7% | OVCAR-3 ovarian 51.1% | HS 578T breast 53.8% | NCI/ADR-RES ovarian 36.7%

CN1C(=O)N(C)C2Nn3c(s/c(=C\c4ccc(C(F)(F)F)cc4)c3=O)=NC21 (stereo not given)
inactive: SR leukemia 96.9% | RPMI-8226 leukemia 106% | OVCAR-8 ovarian 108% | OVCAR-5 ovarian 103% | OVCAR-4 ovarian 102% | SK-OV-3 ovarian 111% | IGROV1 ovarian 101% | OVCAR-3 ovarian 106% | HS 578T breast 105% | NCI/ADR-RES ovarian 99.8%
